# Reference: the supplement of paper PMC13380429
# A number with no mark means an inactive call.
# Tested on: Vero E6 infected with SARS-CoV-2
# Test: inhibition of SARS-CoV-2 cytopathic effect; higher = more antiviral protection, active = above 15
# Conditions: 48 h
SMILES,inhibition of SARS-CoV-2 cytopathic effect (1 nM) [%],inhibition of SARS-CoV-2 cytopathic effect (8.33 nM) [%],inhibition of SARS-CoV-2 cytopathic effect (100 nM) [%],inhibition of SARS-CoV-2 cytopathic effect (833.33 nM) [%],inhibition of SARS-CoV-2 cytopathic effect (10000 nM)
c1cc2c3c(c1)c1c(n3CCNC2)CCCC1,-1.27,-0.02,0.6,0.21,-0.08%
COc1ccc(-c2cc3nccn3c(Nc3ncccc3C(N)=O)n2)cc1OC,-3.34,-0.9,-4.75,-2.69,-6.9%
CN1C(=O)N[C@H](Cc2c[nH]c3c(Cl)cccc23)C1=O [necrostatin-2],-3.13,-7.04,-6.01,-0.96,-5.96%
CCOC(=O)[C@H](CCc1ccccc1)N[C@@H](C)C(=O)N1Cc2ccccc2C[C@H]1C(=O)O [quinapril],1.54,1.58,0.68,2.09,4.29%
C=CC(=O)N1CCC[C@@H](n2nc(-c3ccc(Oc4ccccc4)cc3)c3c(N)ncnc32)C1 [ibrutinib],-2.27,-1.2,0.01,-0.37,1.62%
Cc1nc2ccccc2c(-c2ccc3c4c(ccnc24)CCO3)c1[C@H](OC(C)(C)C)C(=O)O,-1.93,-2.73,-4.38,-4.78,-3.59%
CCN(CC)C(=O)c1ccc(C2=CC3(CCNCC3)Oc3cccc(O)c32)cc1,-0.93,-0.47,-4.19,-2.26,-2.32%
O=[N+]([O-])c1cc(O)c(O)c([N+](=O)[O-])c1,-0.65,-3.05,-3.12,1.93,-3.2%
CCOc1ccccc1-n1c(C(C)N2CCN(C(=O)COc3ccc(Cl)cc3)CC2)nc2ccccc2c1=O (stereo not given) [erastin],-2.42,-0.63,-0.86,-2.74,7.21%
NC(=O)c1cc([N+](=O)[O-])cc([N+](=O)[O-])c1 [nitromide],0.52,1.05,1.48,0.38,-0.05%
C[C@@H](N)Cc1c[nH]c2ccc(O)cc12 [alpha-methylserotonin],-0.1,-1.31,-1.23,-0.05,-3.72%
N=C(N)NC(=N)NCCc1ccccc1 [phenformin],-3.22,0.38,-2.7,-2.58,-5.63%
c1ccc2c(c1)[I+]c1ccccc1-2 [diphenyleneiodonium],0.63,1.31,-0.64,-1.09,0.37%
OCCOc1ccc(/C(=C(/CCCl)c2ccccc2)c2ccccc2)cc1 [ospemifene],-2.23,1.01,3.19,3.68,8.11%
CC[C@@H]([C@H](C)O)n1ncn(-c2ccc(N3CCN(c4ccc(OC[C@@H]5CO[C@@](Cn6cncn6)(c6ccc(F)cc6F)C5)cc4)CC3)cc2)c1=O [posaconazole],0.11,0.51,0.36,2.23,-6.91%
Oc1ccc2[nH]cc(C3=CCNCC3)c2n1,6.34,6.88,-4.05,-1.7,-2.6%
CCOC(=O)C1=C(COCCN)NC(C)=C(C(=O)OC)C1c1ccccc1Cl (stereo not given) [amlodipine],0.58,-0.7,1.37,-2.2,1.18%
O=C(c1cn(Cc2cncn2Cc2ccc(Br)cc2)cc1-c1cccc2ccccc12)N1CCOCC1,-2.2,-3.17,-1.58,-0.44,-3.78%
Cc1nc(-c2cccnc2)sc1C(=O)Nc1ccccc1-c1cn2c(CN3CCOCC3)csc2n1,-1.3,1.11,1.74,0.18,-2.05%
Nc1nc(Nc2ccccc2)nc2c1ncn2[C@@H]1O[C@H](CO)[C@@H](O)[C@H]1O,2.4,4.07,1.9,1.06,-2.77%

SMILES,inhibition of SARS-CoV-2 cytopathic effect (1 nM) [%],inhibition of SARS-CoV-2 cytopathic effect (8.33 nM) [%],inhibition of SARS-CoV-2 cytopathic effect (100 nM) [%],inhibition of SARS-CoV-2 cytopathic effect (833.33 nM) [%],inhibition of SARS-CoV-2 cytopathic effect (10000 nM)
CSc1nc2ccc3nc(NC(=O)C(c4ccccc4)c4ccccc4)sc3c2s1,1.77,1.67,1.24,1.38,-1.25%
CCCCCCCCCCCCC/C=C/[C@@H](O)[C@@H](N)CO[P@](=O)(O)OCC[N+](C)(C)C [sphingosylphosphorylcholine],-0.9,-2.99,3.74,-2.02,3.54%
C[C@]12CCC(=O)C(O)=C1CC[C@@H]1[C@@H]2CC[C@]2(C)C(=O)CC[C@@H]12 [formestane],-6.07,-1.52,4.22,6.78,-1.65%
CCC(=O)[C@@]1(C)[C@H](C)C[C@H]2[C@@H]3CCC4=CC(=O)C=C[C@]4(C)[C@H]3[C@@H](O)C[C@@]21C [rimexolone],-1.78,-0.66,-2.92,0.22,-2.54%
Cc1ccccc1CN1C(=O)C2=C(CCN(Cc3ccccc3)C2)N2CCN=C12,0.63,0.83,0.4,3.83,0.84%
CC[C@@H]1C(=O)OC[C@@H]1Cc1cncn1C [pilocarpine],0.9,1.12,1.22,3.49,3.05%
NC[C@@](O)(c1ccc(Cl)cc1)c1ccc(-c2cn[nH]c2)cc1,-0.97,1,-2.8,-3.57,-13.7%
COc1ccc(OC)c([C@@H](O)CNC(=O)CN)c1 [midodrine],1.29,3.25,-1.42,0.19,-0.39%
COc1cc([C@@H]2c3cc4c(cc3[C@@H](O[C@@H]3O[C@@H]5CO[C@@H](C)O[C@H]5[C@H](O)[C@H]3O)[C@H]3COC(=O)[C@H]23)OCO4)cc(OC)c1OP(=O)(O)O [etoposide-phosphate],-3.4,-1.24,-0.75,-0.98,1.67%
COc1c2occc2c(OC)c2c(=O)cc(C)oc12 [khellin],3.97,-0.75,-0.95,-3.54,-0.89%
CN1CCN(CCCN2c3ccccc3Sc3ccc(Cl)cc32)CC1 [prochlorperazine],-0.92,0.64,0.48,-0.06,14.6%
O=C(Nc1cc(C(F)(F)F)ccc1O)Nc1cc(C(F)(F)F)ccc1O,-2.23,2.44,6.17,-1.82,-0.23%
c1cc(OCCN2CCCCC2)cc(-c2n[nH]c3ccc(-c4nnc[nH]4)cc23)c1,-0.48,-0.97,-0.96,3.62,3.74%
COC(=O)C(c1ccccc1)C1CCCCN1 (stereo not given),-1.97,-1.71,-1.37,-1.52,-0.37%
C[C@@H](NC(=O)c1ncnc(N)c1Cl)c1ncc(C(=O)Nc2cc(C(F)(F)F)c(Cl)cn2)s1,-0.01,6.23,4.35,4.42,-1.31%
CC(C)n1nc(-c2cc3cc(O)ccc3[nH]2)c2c(N)ncnc21,1.52,2.09,1.4,2.07,-1.69%
NCCCCN=C(N)N [agmatine],2.36,2.56,-1.24,-2.12,-4.69%
O=S1(=O)OC(c2ccc(O)cc2)(c2ccc(O)cc2)c2ccccc21 [phenolsulfonphthalein],-0.46,-1.87,-1.84,-1.16,3.89%
COc1cc(/C=C/C(=O)CC(=O)/C=C/c2ccc(O)c(OC)c2)ccc1O [curcumin],-1.79,-0.65,1.73,4.68,23.4% (active)
FC(F)(F)c1ccccc1-c1cc(C(F)(F)F)c2[nH]c(C3=NOC4(CCCCC4)C3)nc2c1,-0.82,0.77,-0.98,-2.13,-3.97%
